Test results published in PubChem BioAssay AID1159580 (chemical genetic matrix, 2015).
Screen size: about 5,500 compounds; about 2,000 (36%) were called active. Not shown: some 18% with an inconclusive outcome. Cut-off read from the data, not from the text of the source: active = normalized growth mostly below about 0.91 (no sharp cut-off); inconclusive = no clear call, values can overlap the other calls; inactive = mostly above about 0.92. This is one part of the list.

Test: chemical genetic growth profiling, strain panel (AID 1159580);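 note: tested at 20 µM; growth read once vehicle control cultures reached saturation at 30 °C; 1 = growth at the plate median or of vehicle wells; lower values mean less growth of the strain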
Settings: S. cerevisiae deletion strains, growth OD

Measured: normalized growth

CN(C)C(N)=NCCC[C@H](N)C(=O)O
inactive: locus YAL013W, strain DEP1, hits give low values 1 | locus YAL040C, strain CLN3, hits give low values 0.998 | locus YCL061C, strain MRC1 (second series), hits give low values 1.01 | locus YDR150W, strain NUM1, hits give low values 0.997 | locus YDR363W, strain ESC2, hits give low values 1.04 | locus YER002W, strain NOP16, hits give low values 0.979 | locus YJR075W, strain HOC1, hits give low values 1.01 | locus YMR307W, strain GAS1, hits give low values 1.01 | locus YNL128W, strain TEP1, hits give low values 0.988 | locus YNL175C, strain NOP13, hits give low values 1 | locus YNL197C, strain WHI3, hits give low values 1.02 | locus YNL224C, strain SQS1, hits give low values 0.984 | locus YOR083W, strain WHI5 (second series), hits give low values 0.988 | locus YPL055C, strain LGE1, hits give low values 1.03 | locus YPL241C, strain CIN2, hits give low values 1
